PubChem BioAssay (EPA / NIEHS)
Several values for one entry are separate records, joined by “and”; a condition that tells them apart may be missing. Identical values can stand only once. Results filed as inconclusive are left out. Some compounds were tested as several samples or in several runs, with calls that do not always agree. Activity calls are given as the source filed them. How the source made its calls, unless noted: active means hit-call score of the fitted dose curve at least 0.9, where 1 is the maximum; inconclusive means response in the unintended direction; inactive means score below 0.9.

Experiments:
[1] = target: Estrogen receptor (Homo sapiens) (UniProt P03372); assay: OT_ERa_GFPERaERE_0120: Odyssey Thera (OT) 2-hour HeLa Transcription Induction Assay for Estrogen Receptor (AID 2283382)
Method in brief: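 Fluorescence microscopy read-out: inducible fluorescent protein reporter in HeLa cells, imaged 2 h post-dose. Signal increase over DMSO negative control fitted as single primary endpoint via high content image analysis.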

[2] = target: Retinoic acid receptor RXR-alpha (Homo sapiens) (UniProt P19793); assay: OT_NURR1_NURR1RXRa_1440: Odyssey Thera (OT) 24-hour HEK293T Protein Complementation Assay for Nurr1/retinoid X receptor (RXR) (AID 2283386)
Method in brief: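 Fluorescence PCA read-out; HEK293T; 24 h post-dose; bait/prey fused to reporter fragments; gain-of-signal fit vs DMSO negative control.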

[3] = target: Peroxisome proliferator-activated receptor gamma (Homo sapiens) (UniProt P37231); assay: OT_PPARg_PPARgSRC1_0480: Odyssey Thera (OT) 8-hour Protein-Complementation Assay for Peroxisome Proliferator-activated Receptor Gamma / SRC-1 Co-activator (AID 2283387);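 further: nuclear to cytoplasmic split Venus YFP fluorescence ratio reporting PPARg SRC-1 interaction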
Method in brief: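 HEK293T transiently transfected with PPARg and SRC-1 fused to Venus YFP fragments, compounds 8 h at 37C. Fixed, Draq5-stained cells imaged; nuclear/cytoplasmic 488 nm fluorescence ratio over at least 350 cells per image; gain fitted versus DMSO.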

[4] = target: Bile acid receptor (Homo sapiens) (UniProt Q96RI1); assay: OT_FXR_FXRSRC1_0480: Odyssey Thera (OT) 8-hour HEK293T Protein-Complementation Assay for Farnesoid X receptor/SRC-1 Co-activator (AID 2283383)
Method in brief: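 Fluorescence intensity read-out, 8 h post-dose, HEK293T protein-fragment complementation; FXR bait and SRC-1 prey each linked to reporter fragments. Activity scored as signal increase over DMSO negative control.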

[5] = target: Peroxisome proliferator-activated receptor gamma (Homo sapiens) (UniProt P37231); assay: OT_PPARg_PPARgSRC1_1440: Odyssey Thera (OT) 24-hour Protein-Complementation Assay for Peroxisome Proliferator-activated Receptor Gamma/ SRC-1 Co-activator (AID 2283388)
Method in brief: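 Transient HEK293T, YFP fragments 1-158/159-239 (mutant IFP1/IFP2) fused to PPARg/SRC-1; 24 h dosing; fix 4% formaldehyde, Draq5; Opera imaging 488/635 nm; N/C ratio, gain vs DMSO.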

[6] = target: Retinoic acid receptor RXR-alpha (Homo sapiens) (UniProt P19793); assay: OT_NURR1_NURR1RXRa_0480: Odyssey Thera (OT) 8-hour HEK293T Protein Complementation Assay for Nurr1/retinoid X receptor (RXR) (AID 2283385)
Method in brief: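 Read-out: fluorescence from protein-fragment complementation between Nurr1 and RXRα in human HEK293T cells, 8 h after dosing. DMSO served as negative control; increased signal counted as activity.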

[7] = CEETOX_H295R_11DCORT: CeeTox H295R High-throughput Steroidogenesis Assay for 11-Deoxycortisol (11DCORT) (AID 2283432; active means hit-call score of the fitted dose curve at least 0.9, where 1 is the maximum; inactive means score below 0.9;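 on AC50: 11-deoxycortisol secreted into the medium measured by LC-MS/MS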); settings: actives raise or lower the signal
Method in brief: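 H295R cells prestimulated 48 h with 10 uM forskolin, then exposed 48 h to chemical in 0.1% DMSO. 11-Deoxycortisol in medium quantified by HPLC-MS/MS after MTBE extraction; bidirectional fit versus DMSO. MTT viability read in same wells.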

[8] = CEETOX_H295R_OHPREG: CeeTox H295R High-throughput Steroidogenesis Assay for OH-Pregnenolone (OHPREG) (AID 2283434; active means hit-call score of the fitted dose curve at least 0.9, where 1 is the maximum; inactive means score below 0.9); settings: actives raise or lower the signal
Method in brief: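 Secreted 17alpha-hydroxypregnenolone measured by HPLC-MS/MS after liquid-liquid extraction. Human adrenal H295R cells received 48 h forskolin (10 uM) stimulation before 48 h chemical exposure at 0.1% final DMSO; MTT viability in same wells; bidirectional fit against DMSO.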

[9] = CEETOX_H295R_OHPROG: CeeTox H295R High-throughput Steroidogenesis Assay for OH-Progesterone (OHPROG) (AID 2283435; active means hit-call score of the fitted dose curve at least 0.9, where 1 is the maximum; inactive means score below 0.9;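 on AC50: 17alpha-hydroxyprogesterone secreted into medium measured by HPLC-MS/MS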); settings: actives raise or lower the signal
Method in brief: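 HPLC-MS/MS quantification of 17alpha-hydroxyprogesterone secreted by H295R cells after 48 h chemical exposure, following 48 h 10 uM forskolin prestimulation. Gain or loss of signal fitted relative to DMSO. Viability checked by MTT in the same wells.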

[10] = target: Bile acid receptor (Homo sapiens) (UniProt Q96RI1); assay: OT_FXR_FXRSRC1_1440: Odyssey Thera (OT) 24-hour HEK293T Protein-Complementation Assay for Farnesoid X receptor/SRC-1 Co-activator (AID 2283384)
Method in brief: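 Fluorescence readout, 24 h post-dose, HEK293T; FXR and SRC-1 fused to complementary reporter fragments, association reconstitutes signal. Positive-direction fit vs DMSO baseline.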

Measured: AC50

Bile acid receptor (Homo sapiens), sequence (Q96RI1 whole entry, looked up, the tested form may be a part): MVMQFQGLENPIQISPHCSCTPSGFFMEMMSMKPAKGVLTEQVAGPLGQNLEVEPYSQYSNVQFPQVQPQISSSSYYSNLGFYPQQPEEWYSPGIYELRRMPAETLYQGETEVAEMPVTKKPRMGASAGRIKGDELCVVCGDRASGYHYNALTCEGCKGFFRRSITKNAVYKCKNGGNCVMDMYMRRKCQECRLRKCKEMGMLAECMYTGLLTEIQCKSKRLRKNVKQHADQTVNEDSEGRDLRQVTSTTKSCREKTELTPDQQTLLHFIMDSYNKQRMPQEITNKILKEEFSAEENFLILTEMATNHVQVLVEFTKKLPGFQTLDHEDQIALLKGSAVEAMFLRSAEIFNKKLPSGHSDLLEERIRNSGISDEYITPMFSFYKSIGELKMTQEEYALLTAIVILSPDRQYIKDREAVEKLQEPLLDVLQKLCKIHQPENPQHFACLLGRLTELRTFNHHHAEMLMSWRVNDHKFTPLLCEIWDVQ
Estrogen receptor (Homo sapiens), sequence (P03372 whole entry, looked up): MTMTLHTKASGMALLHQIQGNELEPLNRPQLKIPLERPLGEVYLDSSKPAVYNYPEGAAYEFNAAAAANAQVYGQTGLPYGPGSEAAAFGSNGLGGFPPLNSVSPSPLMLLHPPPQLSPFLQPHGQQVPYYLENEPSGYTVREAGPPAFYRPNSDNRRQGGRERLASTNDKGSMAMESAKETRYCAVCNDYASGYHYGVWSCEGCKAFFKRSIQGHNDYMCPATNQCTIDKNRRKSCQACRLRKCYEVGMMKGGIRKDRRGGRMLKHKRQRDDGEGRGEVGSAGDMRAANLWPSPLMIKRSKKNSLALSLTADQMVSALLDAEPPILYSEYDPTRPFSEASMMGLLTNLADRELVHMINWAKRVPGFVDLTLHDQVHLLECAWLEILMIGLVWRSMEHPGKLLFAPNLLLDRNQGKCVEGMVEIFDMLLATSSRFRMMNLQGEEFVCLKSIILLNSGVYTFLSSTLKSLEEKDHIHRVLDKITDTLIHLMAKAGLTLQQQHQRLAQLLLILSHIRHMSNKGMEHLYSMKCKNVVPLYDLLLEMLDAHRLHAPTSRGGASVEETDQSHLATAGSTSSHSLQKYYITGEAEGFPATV
Retinoic acid receptor RXR-alpha (Homo sapiens), sequence (P19793 whole entry, looked up, the tested form may be a part): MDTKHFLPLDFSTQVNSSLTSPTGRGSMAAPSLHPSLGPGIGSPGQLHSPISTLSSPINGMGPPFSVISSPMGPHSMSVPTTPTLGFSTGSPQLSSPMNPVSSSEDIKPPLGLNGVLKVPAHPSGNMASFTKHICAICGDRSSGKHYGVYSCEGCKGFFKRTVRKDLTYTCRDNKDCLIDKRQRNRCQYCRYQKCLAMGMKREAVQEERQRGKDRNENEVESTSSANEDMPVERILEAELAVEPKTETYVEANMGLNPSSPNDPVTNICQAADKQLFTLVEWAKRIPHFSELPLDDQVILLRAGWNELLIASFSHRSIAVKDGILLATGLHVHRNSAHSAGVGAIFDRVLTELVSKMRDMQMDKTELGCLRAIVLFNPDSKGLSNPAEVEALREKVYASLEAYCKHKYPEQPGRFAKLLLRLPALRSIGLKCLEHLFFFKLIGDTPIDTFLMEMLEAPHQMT
Peroxisome proliferator-activated receptor gamma (Homo sapiens), sequence (P37231 whole entry, looked up, the tested form may be a part): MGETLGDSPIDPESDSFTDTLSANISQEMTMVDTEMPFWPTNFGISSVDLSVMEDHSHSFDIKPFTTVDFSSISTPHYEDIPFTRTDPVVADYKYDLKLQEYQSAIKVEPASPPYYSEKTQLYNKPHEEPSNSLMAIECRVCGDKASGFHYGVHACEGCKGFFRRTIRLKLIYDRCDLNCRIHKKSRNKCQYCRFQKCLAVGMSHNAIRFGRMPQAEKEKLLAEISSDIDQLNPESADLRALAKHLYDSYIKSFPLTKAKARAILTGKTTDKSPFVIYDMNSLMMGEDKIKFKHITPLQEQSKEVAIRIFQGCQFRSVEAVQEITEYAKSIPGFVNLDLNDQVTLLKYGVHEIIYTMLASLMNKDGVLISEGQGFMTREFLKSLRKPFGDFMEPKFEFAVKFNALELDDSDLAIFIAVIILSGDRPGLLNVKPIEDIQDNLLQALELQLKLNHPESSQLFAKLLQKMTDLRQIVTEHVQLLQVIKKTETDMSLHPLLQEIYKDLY

CCOP(=O)(OCC)Oc1nc(Cl)c(Cl)cc1Cl
active: [2] 9.87 µM
inactive: [1] | [2] | [3]

COCC(C)N(C(=O)CCl)c1c(C)csc1C (configuration not stated)
inactive: [1] | [4] | [2] | [3] | [5]

COC(=O)c1c(C(F)F)nc(C(F)(F)F)c(C2=NCCS2)c1CC(C)C
inactive: [1] | [6] | [2] | [3]

CCCC(=NOCC)C1=C(O)CC(CC(C)SCC)CC1=O (configuration not stated)
inactive: [1] | [6] | [2] | [3] | [7] | [8] | [9]

Cc1c(COC(=O)[C@@H]2[C@H](/C=C(\Cl)C(F)(F)F)C2(C)C)cccc1-c1ccccc1
inactive: [1] | [4] | [10] | [6] | [2] | [3] | [8] | [9]

O=P(O)(O)CCCl
inactive: [1] | [4] | [10] | [2] | [3] | [5]

N#Cc1c(Cl)cccc1Cl
inactive: [1] | [6] | [2] | [3] | [7] | [8] | [9]

CC(C)=CC1C(C(=O)OCc2coc(Cc3ccccc3)c2)C1(C)C (configuration not stated)
inactive: [1] | [10] | [3] | [5]
active: [4] 39.6 µM | [2] 20.3 µM

COc1cc(OC)nc(NC(=O)NS(=O)(=O)c2ncccc2OCC(F)(F)F)n1
inactive: [1] | [4] | [10] | [2] | [3]

CS(=O)(=O)c1ccc(C(=O)C2C(=O)CCCC2=O)c([N+](=O)[O-])c1
inactive: [1] | [4] | [10] | [3] | [5]

Nc1c(Cl)c(Cl)nc(C(=O)O)c1Cl
inactive: [1] | [6] | [2] | [3]

COCc1cnc(C2=NC(C)(C(C)C)C(=O)N2)c(C(=O)O)c1 (configuration not stated)
inactive: [1] | [10] | [2] | [3] | [7] | [8] | [9]

CSC(=O)c1c(C(F)F)nc(C(F)(F)F)c(C(=O)SC)c1CC(C)C
active: [2] 69.6 µM
inactive: [1] | [6] | [2] | [3] | [5]

CCNC(=O)NC(=O)C(C#N)=NOC
active: [10] 23.1 µM | [2] 29.6 µM
inactive: [1] | [4] | [6] | [2] | [3] | [5]

Cc1ccc(N=CN(C)C=Nc2ccc(C)cc2C)c(C)c1
inactive: [1] | [3] | [5]
active: [6] 50 µM | [2] 80.8 µM and 31.9 µM

O=c1n(Cl)c(=O)n(Cl)c(=O)n1Cl
inactive: [1] | [6] | [2] | [3]

Clc1cccc(C(Cl)(Cl)Cl)n1
inactive: [1] | [4] | [10] | [2] | [3] | [5]

COC(=O)NC(=S)Nc1ccccc1NC(=S)NC(=O)OC
inactive: [1] | [4] | [10] | [2] | [3] | [5] | [7] | [8] | [9]

CCOc1cc(C(C)(C)C)ccc1C1COC(c2c(F)cccc2F)=N1 (configuration not stated)
active: [4] 1.27 µM | [10] 31.6 µM | [2] 18.5 µM and 20.6 µM
inactive: [1] | [6] | [3] | [9]

CO/N=C(/C1=NOCCO1)c1ccccc1Oc1ncnc(Oc2ccccc2Cl)c1F
inactive: [1] | [3]
active: [4] 12.4 µM | [10] 12.7 µM

CCCCC(O)(Cn1cncn1)c1ccc(Cl)cc1Cl (configuration not stated)
inactive: [4] | [3]
active: [1] 77.5 µM | [10] 34.9 µM

COP(=S)(OC)Oc1ccc([N+](=O)[O-])c(C)c1
inactive: [1] | [2] | [3] | [5] | [8]
active: [4] 21.3 µM | [10] 29.8 µM | [7] 6.36 µM | [9] 2.22 µM

COCC(=O)N(c1c(C)cccc1C)C(C)C(=O)OC (configuration not stated)
inactive: [1] | [4] | [10] | [2] | [3] | [8] | [9]

CCCCOCN(C(=O)CCl)c1c(CC)cccc1CC
inactive: [1] | [6] | [2] | [3] | [5]
active: [4] 50 µM | [10] 75.1 µM | [2] 76.8 µM

CC1(C)C(C(=O)OC(C#N)c2cccc(Oc3ccccc3)c2)C1(C)C (configuration not stated)
inactive: [1] | [2] | [3] | [5]
active: [4] 2.05 µM | [10] 5.39 µM

CN=C=S
inactive: [1] | [4] | [10] | [2] | [3]

O=C(O)c1c(Cl)ccc2cc(Cl)cnc12
inactive: [1] | [4] | [10] | [2] | [3]

CCN(CC)C(=O)C(C)Oc1cccc2ccccc12 (configuration not stated)
active: [4] 32.6 µM | [10] 31.3 µM
inactive: [1] | [2] | [3] | [5] | [8] | [9]

C=CCOC(=O)C(C)(C)OC(=O)c1cc(-n2c(=O)cc(C(F)(F)F)n(C)c2=O)ccc1Cl
inactive: [1] | [6] | [2] | [3]

Cc1nc(N(C)C)nc(OC(=O)N(C)C)c1C
inactive: [1] | [10] | [2] | [3] | [7] | [8] | [9]

COc1ccc(-c2ccccc2)cc1NNC(=O)OC(C)C
inactive: [1] | [4] | [10] | [2] | [3]

CCC(C)n1c(=O)[nH]c(C)c(Br)c1=O (configuration not stated)
inactive: [1] | [4] | [10] | [2] | [3] | [8] | [9]
